Records with an inconclusive call do not appear. Where a call stands in place of a potency, no number is given. Values without a mark were called inactive. The source made the active and inactive calls. Calls follow the shape of the dose curve; as a rule, active = well fitted cell-killing curve with a large enough effect; inconclusive = small, poorly fitted or top-dose-only effect, or effect the other way; inactive = no such curve, though single readings can be large or run the other way.
Tests used:
[1] = Quantitative High-Throughput drug screen in 47 multiple myeloma cell lines against the NCATS MIPE library collection: LP1_DSMZ cell viability assay (AID 1918982); also: nearly all actives have a fitted effect of over 35% in size; also: potency is read from the fitted curve at half-maximal effect
Summary of the method: (§1)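 qHTS format: cells plated (500/well), pin-dosed with MIPE 4.0 compounds, kept 48 h at 37 °C. Readout was CellTiter-Glo luminescence, median RLU.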

[2] = Quantitative High-Throughput drug screen in 47 multiple myeloma cell lines against the NCATS MIPE library collection: KMS28PE_JCRB cell viability assay (AID 1918983); also: nearly all actives have a fitted effect of over 35% in size
Summary of the method: as §1

[3] = Quantitative High-Throughput drug screen in 47 multiple myeloma cell lines against the NCATS MIPE library collection: KMS34_JCRB cell viability assay (AID 1918985); also: nearly all actives have a fitted effect of over 40% in size; also: potency is read from the fitted curve at half-maximal effect
Summary of the method: as §1

[4] = Quantitative High-Throughput drug screen in 47 multiple myeloma cell lines against the NCATS MIPE library collection: OPM1_PLB cell viability assay (AID 1918989); also: nearly all actives have a fitted effect of over 40% in size; also: potency is read from the fitted curve at half-maximal effect
Summary of the method: as §1

[5] = Quantitative High-Throughput drug screen in 47 multiple myeloma cell lines against the NCATS MIPE library collection: U266_ATCC cell viability assay (AID 1919864); also: nearly all actives have a fitted effect of over 35% in size; also: potency is read from the fitted curve at half-maximal effect
Summary of the method: as §1

[6] = Quantitative High-Throughput drug screen in 47 multiple myeloma cell lines against the NCATS MIPE library collection: XG6_PLB cell viability assay (AID 1919865); also: nearly all actives have a fitted effect of over 40% in size; also: potency is read from the fitted curve at half-maximal effect
Summary of the method: as §1

[7] = Quantitative High-Throughput drug screen in 47 multiple myeloma cell lines against the NCATS MIPE library collection: XG1_PLB cell viability assay (AID 1919866); also: nearly all actives have a fitted effect of over 35% in size; also: potency is read from the fitted curve at half-maximal effect
Summary of the method: as §1

[8] = Quantitative High-Throughput drug screen in 47 multiple myeloma cell lines against the NCATS MIPE library collection: VP6_DJ cell viability assay (AID 1919867); also: nearly all actives have a fitted effect of over 40% in size; also: potency is read from the fitted curve at half-maximal effect
Summary of the method: as §1

[9] = Quantitative High-Throughput drug screen in 47 multiple myeloma cell lines against the NCATS MIPE library collection: UTMC2_PLB cell viability assay (AID 1919868); settings: CellTiter-Glo ATP luminescence, 48 h; viability (% of DMSO control): at 45.8 µM (top of the series); also: nearly all actives have a fitted effect of over 55% in size; also: potency is read from the fitted curve at half-maximal effect
Summary of the method: as §1

[10] = Quantitative High-Throughput drug screen in 47 multiple myeloma cell lines against the NCATS MIPE library collection: PCM6_Riken cell viability assay (AID 1919870); also: nearly all actives have a fitted effect of over 30% in size; also: potency is read from the fitted curve at half-maximal effect
Summary of the method: as §1

[11] = Quantitative High-Throughput drug screen in 47 multiple myeloma cell lines against the NCATS MIPE library collection: OPM2_DSMZ cell viability assay (AID 1919872); also: nearly all actives have a fitted effect of over 30% in size; also: potency is read from the fitted curve at half-maximal effect
Summary of the method: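 Primary qHTS used for cherry-picking: cells at 500/well, library compounds for 48 h (37C, 5% CO2), luminescent ATP assay.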

[12] = Quantitative High-Throughput drug screen in 47 multiple myeloma cell lines against the NCATS MIPE library collection: KMS11_JCRBsus cell viability assay (AID 1919873); also: nearly all actives have a fitted effect of over 50% in size; also: potency is read from the fitted curve at half-maximal effect
Summary of the method: as §1

[13] = Quantitative High-Throughput drug screen in 47 multiple myeloma cell lines against the NCATS MIPE library collection: KMS28BM_JCRB cell viability assay (AID 1919874); also: nearly all actives have a fitted effect of over 35% in size; also: potency is read from the fitted curve at half-maximal effect
Summary of the method: as §1

[14] = Quantitative High-Throughput drug screen in 47 multiple myeloma cell lines against the NCATS MIPE library collection: L363_DSMZ cell viability assay (AID 1918984); also: nearly all actives have a fitted effect of over 40% in size; also: potency is read from the fitted curve at half-maximal effect
Summary of the method: as §1

[15] = Quantitative High-Throughput drug screen in 47 multiple myeloma cell lines against the NCATS MIPE library collection: OCIMY5_PLB cell viability assay (AID 1918988); also: nearly all actives have a fitted effect of over 65% in size; also: potency is read from the fitted curve at half-maximal effect
Summary of the method: as §1

[16] = Quantitative High-Throughput drug screen in 47 multiple myeloma cell lines against the NCATS MIPE library collection: PE2_PLB cell viability assay (AID 1919869); also: nearly all actives have a fitted effect of over 35% in size; also: potency is read from the fitted curve at half-maximal effect
Summary of the method: as §1

[17] = Quantitative High-Throughput drug screen in 47 multiple myeloma cell lines against the NCATS MIPE library collection: SKMM1_PLB cell viability assay (AID 1919863); settings: SKMM1 myeloma viability, CellTiter-Glo ATP, 48 h; viability: active compounds read low; also: nearly all actives have a fitted effect of over 35% in size; also: potency is read from the fitted curve at half-maximal effect
Summary of the method: as §1

[18] = Quantitative High-Throughput drug screen in 47 multiple myeloma cell lines against the NCATS MIPE library collection: RPMI8226_ATCC cell viability assay (AID 1919871); also: nearly all actives have a fitted effect of over 30% in size; also: potency is read from the fitted curve at half-maximal effect
Summary of the method: as §1

[19] = Quantitative High-Throughput drug screen in 47 multiple myeloma cell lines against the NCATS MIPE library collection: OCIMY7_PLB cell viability assay (AID 1918987); settings: OCI-MY7 myeloma viability, CellTiter-Glo ATP, 48 h; viability (% of DMSO): at 45.8 µM (top of the series); also: nearly all actives have a fitted effect of over 65% in size; also: potency is read from the fitted curve at half-maximal effect
Summary of the method: as §1

SMILES | Potency [1] | Potency [2] | Potency [3] | Potency [4] | Potency [5] | Potency [6] | Potency [7] | Potency [8] | Potency [9] | Potency [10] | Potency [11] | Potency [12] | Potency [13] | Potency [14] | Potency [15] | Potency [16] | viability [17] [%] | Potency [18] | Potency [19] | Potency [17]
CCCNS(=O)(=O)Nc1ncnc(OCCOc2ncc(Br)cn2)c1-c1ccc(Br)cc1 | inactive | inactive | inactive | inactive | inactive | inactive | inactive | inactive | inactive | inactive | inactive | inactive | inactive | – | – | – | – | – | – | –
Cc1ccc(-n2[nH]c(C)c(N=Nc3cccc(-c4cccc(C(=O)O)c4)c3O)c2=O)cc1C | 16600 nM (active) | – | – | – | 20900 nM (active) | – | 23500 nM (active) | – | – | – | – | – | – | inactive | 26400 nM (active) | 26400 nM (active) | – | – | – | –
CCN(C(=O)c1c(O)c2c(Cl)cccc2n(C)c1=O)c1ccccc1 | inactive | – | – | inactive | – | inactive | inactive | – | – | – | inactive | inactive | inactive | inactive | inactive | inactive | – | – | – | –
CC1(C)O[C@@H]2C[C@H]3[C@@H]4CCC5=CC(=O)C=C[C@]5(C)[C@@H]4[C@@H](O)C[C@]3(C)[C@]2(C(=O)CO)O1 | 16.6 nM (active) | inactive | – | 7430 nM (active) | – | inactive | – | 18700 nM (active) | – | – | inactive | 33.2 nM (active) | inactive | – | 118 nM (active) | inactive | 142 | 33.2 nM (active) | – | –
C[C@H](NCc1ccc2c(c1)nc(NC(=O)c1ccc(-c3cn[nH]c3)s1)n2CCc1ccccc1)C(C)(C)C | 1050 nM (active) | – | 1050 nM (active) | 1180 nM (active) | 1480 nM (active) | 935 nM (active) | 743 nM (active) | 526 nM (active) | 935 nM (active) | 418 nM (active) | 2090 nM (active) | 590 nM (active) | 833 nM (active) | 469 nM (active) | 833 nM (active) | 1050 nM (active) | – | 2960 nM (active) | 418 nM (active) | 2960 nM (active)
O=C1NCCc2[nH]c(-c3ccncc3)cc21 | 4180 nM (active) | – | 5260 nM (active) | 4690 nM (active) | 2640 nM (active) | 1870 nM (active) | 2090 nM (active) | 3720 nM (active) | 3720 nM (active) | 1660 nM (active) | 14800 nM (active) | 5260 nM (active) | – | 2350 nM (active) | 8330 nM (active) | 1870 nM (active) | – | 16600 nM (active) | 2090 nM (active) | 5260 nM (active)
Cc1ccccc1C(=O)Nc1ccc(C(=O)N2CCCC(O)c3cc(Cl)ccc32)c(C)c1 (centres undefined) | 18700 nM (active) | inactive | inactive | inactive | inactive | – | 14800 nM (active) | – | – | – | inactive | inactive | inactive | – | – | – | 139 | inactive | – | –
Cn1cnc2c(F)c(Nc3ccc(Br)cc3F)c(C(=O)NOCCO)cc21 | inactive | inactive | – | inactive | inactive | 13.2 nM (active) | – | – | – | inactive | – | inactive | inactive | – | inactive | 74.3 nM (active) | 115 | inactive | – | –
O=C1NC(O)CCN1[C@@H]1O[C@H](CO)[C@H](O)[C@H]1O (some centres undefined) | 5900 nM (active) | inactive | – | – | inactive | inactive | 11800 nM (active) | – | – | – | inactive | inactive | inactive | – | – | inactive | 122 | – | – | –
CON=C(C(=O)N[C@@H]1C(=O)N2C(C(=O)O)=C(CSC(=O)c3ccco3)CS[C@H]12)c1csc(N)n1 | inactive | inactive | – | inactive | – | – | inactive | inactive | – | – | inactive | inactive | inactive | – | – | inactive | 134 | – | inactive | –
CC(=O)ON=C1C(c2c(O)[nH]c3cc(Br)ccc23)=Nc2ccccc21 | 11800 nM (active) | – | 4690 nM (active) | – | 14800 nM (active) | 1320 nM (active) | 1660 nM (active) | 2640 nM (active) | – | 2960 nM (active) | 18700 nM (active) | – | – | 3720 nM (active) | 9350 nM (active) | 4690 nM (active) | – | 16600 nM (active) | 1480 nM (active) | 18700 nM (active)
CCCCOc1ccc(C(=O)Nc2ccc(F)cc2F)cc1 | inactive | – | – | inactive | – | inactive | inactive | 7430 nM (active) | – | inactive | inactive | inactive | inactive | inactive | inactive | – | – | inactive | 105 nM (active) | –
C[C@@H](NCc1cc2ccccc2[nH]1)c1cccc2ccccc12 | inactive | inactive | – | inactive | inactive | inactive | – | inactive | – | – | inactive | inactive | inactive | – | inactive | – | 132 | inactive | – | –

— PubChem BioAssay (NCATS)
